Measurements from ChEMBL document CHEMBL3988442, “University of Dundee, Small-Polar-MMV Screening Library” (2021).
Among all 66,000 compounds or so, about 960 (1.5%) showed an effect of 50% or more. The list comes from a sample in which strong results are over-represented; it also holds similar structures and randomly drawn compounds.

System: Trypanosoma brucei
Assay: Trypanosoma brucei 72 hour study
Type: functional, organism-based
Set-up: scale not given: in the data most compounds retested in dose-response had high values

| Compound | Percent Effect (30.3 µM, […]) [%] | Percent Effect (30 µM, 30.03 µM) [%] |
| --- | --- | --- |
| Cc1cccc(CNC2CCCc3c2cnn3C)c1.Cl (stereo not drawn) |  | 5.756 |
| CC(C)c1cc(C2CCN(C(=O)Cn3cnc4ccccc43)CC2)[nH]n1 |  | -44.45 |
| CC1CCN(S(=O)(=O)c2cccnc2)c2ccccc2S1 (stereo not drawn) |  | 80.08 |
| O=C(CCc1ccco1)N1CCc2[nH]nc(COc3ccccc3)c2C1 |  | -57.79 |
| NC(=O)COc1ccc(C2NC(=O)CN2Cc2ccc(Br)cc2)cc1 (stereo not drawn) |  | -15.28 |
| Cc1ccc2nc(-c3nc4c([nH]3)CCCNC4=O)cn2c1 |  | 99.29 |
| CC(=O)Nc1nc(C(=O)NCCOc2ccccc2F)cs1 | -41.52 |  |
| COc1ccc(C(C)NCCC(N)=O)cc1F (stereo not drawn) |  | -19.58 |
| COCCn1ccc2cc(NC(=O)COC)ccc21 |  | 51.21 |
| Cc1ccc(-c2nc(CN3C[C@@H](C)NC[C@@H]3C)c(C)o2)s1 | 11.25 |  |
| CN1CC(C(=O)NCCc2ccn(-c3ccc(F)cc3)n2)CC1=O (stereo not drawn) | -29.7 |  |
| Cc1nc(CN2CCC3(CCN(c4cnn(C)c4)C3=O)C2)cs1.O=C(O)C(F)(F)F (stereo not drawn) | -7.553 |  |
| C/C=C(\C)CN(CCN1CCOCC1)Cc1ccco1 | -0.5994 |  |
| COc1ccccc1CC1CCCN(CCN2CCOC2=O)C1 (stereo not drawn) | 99.68 |  |
| CC(C)(C)NC(=O)NC(=O)CNc1c(F)cccc1N1CCCC1 |  | -52.35 |
| O=C(O)C(F)(F)F.O=C(c1ccccc1)N1C[C@H]2CCC[C@@]2(COCc2ccncc2)C1 |  | -75.85 |
| Fc1ccc(CNCc2nnc3n2CC(C(F)(F)F)CC3)cc1 (stereo not drawn) |  | -35.58 |
| CCc1nnc2n1CCN(C(=O)CCOc1ccc(C)cc1C)C2 |  | -30.52 |
| O=C(CC1CCCC1)N1C[C@H](OCc2ccncc2)[C@H]2OCCC[C@H]21.O=C(O)C(F)(F)F |  | -16.6 |
| CN(C)c1nc(N)nc(CN2CCCC2c2cccs2)n1 (stereo not drawn) |  | -6.91 |
| CN(C)CCN1C2(CCN(Cc3nccs3)C2)c2ccccc2S1(=O)=O.O=C(O)C(F)(F)F.O=C(O)C(F)(F)F (stereo not drawn) | -461.1 |  |
| O=C(O)C(F)(F)F.O=S(=O)(c1cccs1)N1CCCC2(COCCN(c3cccnc3)C2)C1 (stereo not drawn) | 53.4 |  |
| CCOc1ncccc1CNC(=O)NC1CCOc2ccccc21 (stereo not drawn) | -12.87 |  |
| CN(C[C@@H]1CCC[C@@H]2CN(c3ncccn3)C[C@@H]21)C1CC1.O=C(O)C(F)(F)F | -3.838 |  |

| Compound | Percent Effect (30.3 µM, […]) [%] | Percent Effect (30 µM, 30.03 µM) [%] |
| --- | --- | --- |
| COc1ccc(C)cc1NC(=O)Nc1cnc(N2CCN(C)CC2)nc1 |  | 53.87 |
| Cc1cc(N(C)CCN(C)C)n2nc(C)cc2n1 |  | -1.745 |
| COc1cccc(C2CCCN2Cc2nnnn2C2CC2)c1 (stereo not drawn) |  | 7.439 |
| CN(C(=O)Cc1ccc(NC(=O)NC2CCC2)cc1)c1ccccc1 |  | -6.814 |
| Cl.Cl.c1cnc(NCc2cncc3c2CCN(Cc2cccs2)C3)nc1 |  | -8.466 |
| O=C(O)C(F)(F)F.c1cnc(N2CCC3(CC2)CN(CC2CC2)c2ccccc23)nc1 | 99.63 |  |
| COc1cccc(CNc2cc(CO)ccc2Cl)c1 | -53.68 |  |
| O=C(NCCC1COc2ccccc2O1)c1ccc(-c2cn[nH]c2)nc1 (stereo not drawn) |  | 81.06 |
| O=C(c1ccc[nH]1)N1CCn2cc(Cn3cncn3)nc2C1 |  | -19.87 |
| COCC1c2c(cnn2CC2CC2)CCN1Cc1cccs1.O=C(O)C(F)(F)F.O=C(O)C(F)(F)F (stereo not drawn) |  | -88.48 |
| CN(Cc1ccccn1)C1COC2(CCN(Cc3nccs3)CC2)C1 (stereo not drawn) |  | 58.22 |
| Cc1n[nH]c(C)c1CCC(=O)N1CCC(O)(CN2CCOCC2)C1 (stereo not drawn) | -4.476 |  |
| COC1COC2(CCN(Cc3ccccc3C)CC2)C1.O=C(O)C(F)(F)F (stereo not drawn) |  | -3.278 |
| O=C(Cn1c(=O)oc2ccccc21)NCC1(O)CCc2ccccc2C1 (stereo not drawn) |  | -11.94 |
| Cc1cc(CN2CCC(CNS(=O)(=O)c3ccccc3F)CC2)c(C)o1 | 3.502 |  |
| Cc1cc(NCCN)nc2ccccc12.O=[N+]([O-])O | -46.24 |  |
| Cn1nc(C(=O)NCc2ccccn2)c2c1CCS(=O)(=O)C2 |  | 63.28 |
| CCO[C@@H]1CO[C@@]2(CCN(Cc3ccc4c(c3)OCO4)C2)C1.O=C(O)C(F)(F)F | 14.48 |  |
| CN(Cc1ccco1)C1COC2(CCN(Cc3nccs3)CC2)C1.O=C(O)C(F)(F)F.O=C(O)C(F)(F)F (stereo not drawn) | -7.244 |  |
| O=C(NCCc1nnc2n1CCC2)NCC1(c2ccccc2)CC1 | 3.515 |  |
| CC(C)c1ncc2c(n1)CN(Cc1cccc3c1OCCO3)CC2 |  | 65.77 |
| CN1CCc2c(C#N)c(NCc3cccnc3)n3cnnc3c2C1.Cl |  | -8.696 |
| Cl.OC1(Cn2ccc3ncccc32)CCN(Cc2ccccc2F)CC1 | 12.85 |  |
| Cn1cnnc1S(=O)(=O)C1CCN(S(=O)(=O)c2ccccc2F)CC1 |  | -32 |
